# Compounds with a hit are over-represented: about 1.1% of the library has one in this group of screens.
# STK33 kin inh – STK33 kinase inhibitors, primary screen, biochemical, luminescence, ADP-Glo, MBP substrate; Serine/threonine-protein kinase 33 (Homo sapiens), Q9BYT3; inhibition, % at 12.5 µM; actives 0.44% (n = 27,000); AID 2322, 2010; in the data active = inhibition above about 20%
# ID4 binder – binders of human ID4 protein, primary screen, biochemical, small molecule microarray, single point | actives 1.2% (n = 31,000) | Flag-ID4 binding, fluorescence F/B | DNA-binding protein inhibitor ID-4 (Homo sapiens), P47928 | calls only; call rule not given here;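 note: a binder raises fluorescence above local background on the spot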
# Target sequence (P47928 whole entry, looked up): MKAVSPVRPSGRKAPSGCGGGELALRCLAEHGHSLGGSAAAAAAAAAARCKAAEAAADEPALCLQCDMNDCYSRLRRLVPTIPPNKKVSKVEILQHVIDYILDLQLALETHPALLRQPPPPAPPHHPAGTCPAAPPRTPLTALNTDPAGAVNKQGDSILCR
# Active calls of the source: *; i = inactive; · = no result given; + = active, no number.
SMILES,STK33 kin inh,ID4 binder
COc1ccc(C(=O)CSc2nnc(-c3ccc(Cl)cc3)n2-c2ccc(OC)cc2)cc1,2,i
Cc1scc(C(=O)Nc2cccc(Cn3cccn3)c2)c1-c1ccccc1,2,+
O=C(Nc1cccc(O)c1)c1cc(S(=O)(=O)N2CCOCC2)ccc1Cl,-4,i
C[C@@H]1CN([C@@H](C)CO)C(=O)c2cc(NS(=O)(=O)c3ccccc3)ccc2O[C@@H](C)CCCCO[C@H]1CN(C)C(=O)c1ccncc1,·,i
Cc1c(Cl)cccc1NC(=O)Nc1cccc(Cn2cccn2)c1,0,i
O=C(CCCCCCCCc1ccccc1)c1c(O)cc(O)cc1O,-4,i
COc1ccccc1-n1c(SC(C)C(=O)N2CCCCC2)nc2ccc(I)cc2c1=O (stereo unspecified),9,i
O=S(=O)(c1ccc(Cl)cc1)N1CCN(CC(O)COc2ccc3ccccc3c2)CC1 (stereo unspecified),5,i
Cc1cc(=O)oc2cc(OC(C)C(=O)NCC3CCCO3)ccc12 (stereo unspecified),-1,i
COCC(=O)Nc1ccc2c(c1)[C@@H]1C[C@H](CC(=O)NC3CCCC3)O[C@@H](CO)[C@@H]1O2,·,i
O=C(CCCC(=O)Nc1ccccc1)Nc1ccccc1,0,i
COc1cc(C)c2c(c1C=O)Oc1c(c(C)c(O)c3c1C(O)OC3=O)OC2=O (stereo unspecified),15,i
CCOC(=O)c1cc(NC(=O)CSc2nc3ccccc3c(=O)[nH]2)ccc1Cl,1,i
CNC[C@@H]1OCCCC[C@@H](C)Oc2ccc(NS(=O)(=O)c3cccs3)cc2C(=O)N([C@@H](C)CO)C[C@H]1C,·,+
Cc1cc(F)c(Nc2ncnc3cc(OCc4ccccc4)ccc23)cc1O,·,i
O=C1C=CC(=O)c2c(O)c(Cl)c(Cl)c(O)c21,22*,·
COc1cc(O)c(C(=O)/C=C/c2ccc(OC)c(OC)c2)c(OC)c1,0,i
C#Cc1cccc(Nc2ncnc3cc(OC)c(OC)cc23)c1,23*,i
CC(CCC(=O)NCC(=O)O)C1CCC2C3CCC4CC(O)CCC4(C)C3CC(O)C12C (stereo unspecified),·,i
COc1ccc([Si](C)(C)[C@H]2[C@H](CCn3cc(CCO)nn3)O[C@@]3(C(=O)N(Cc4ccc(N5CCC5=O)cc4)c4ccccc43)[C@@H]2C)cc1,19,i
O=C(O)c1ccc2c3c1cccc3c(=O)n1c3ccccc3nc21,70*,·
COC(=O)Nc1nc2ccc(C(=O)c3ccccc3)cc2[nH]1,9,·
O=C1c2ccccc2C(=O)N1C[C@@H]1CCCN(Cc2ccc(OCCO)cc2)C1,·,+
